Test results taken from PubChem BioAssay (NCI).
About 83,000 compounds went through this panel and 20% of them were active in at least one assay; those are over-represented in the sample as a whole.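 Cells were grown in 96-well plates and exposed to the test compound at a single concentration for 48 hours; results are reported as percent growth, with values below 10 considered active.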 Activity calls are given as the source filed them.

Tests used:
Test in all cases: NCI-60 one-dose screen, 48 h (100 = growth as untreated, 0 = no growth, -100 = all killed)
Details in all cases: 10 µM unless noted
DU-145 prostate = test system: DU-145 prostate
MALME-3M melanoma = test system: MALME-3M melanoma
MDA-MB-231 breast = test system: MDA-MB-231 breast
RXF 393 renal = test system: RXF 393 renal
SF-268 CNS = test system: SF-268 CNS
SF-295 CNS = test system: SF-295 CNS
SF-539 CNS = test system: SF-539 CNS
UACC-257 melanoma = test system: UACC-257 melanoma
M14 melanoma = test system: M14 melanoma
K-562 leukemia = test system: K-562 leukemia

Measured: growth

C[N+]1(C)C2CC[C@@H]1CC(OC(=O)C(O)c1ccccc1)C2 (some centres not stated)
inactive: DU-145 prostate 127% | MALME-3M melanoma 94.1% | MDA-MB-231 breast 107% | RXF 393 renal 111% | SF-268 CNS 114% | SF-295 CNS 104% | SF-539 CNS 108% | UACC-257 melanoma 110% | M14 melanoma 105%

CC[C@@H](C)/C=C(C)/C=C/C(O)=C1\C(=O)N[C@@H](Cc2ccc(OC(=O)[C@@](OC)(c3ccccc3)C(F)(F)F)cc2)C1=O
inactive: DU-145 prostate 73.2% | MDA-MB-231 breast 89.5% | RXF 393 renal 109% | SF-268 CNS 61.9% | SF-295 CNS 74.2% | SF-539 CNS 114% | UACC-257 melanoma 94% | M14 melanoma 97%
active: K-562 leukemia 9.3%

Cc1ccc(OCC(=O)Nc2ccc(Oc3ccccc3)cc2)c([N+](=O)[O-])n1
inactive: DU-145 prostate 90.4% | MALME-3M melanoma 87.7% | MDA-MB-231 breast 85.4% | RXF 393 renal 66.1% | SF-268 CNS 86.5% | SF-295 CNS 89.5% | SF-539 CNS 78.3% | M14 melanoma 74.7%

Clc1ccc2c(c1)C(Br)c1cc(Cl)cc(Cl)c1-2 (configuration not stated)
inactive: DU-145 prostate 109% | MALME-3M melanoma 45.1% | MDA-MB-231 breast 75.6% | SF-268 CNS 98.3% | SF-295 CNS 101% | SF-539 CNS 81.6% | M14 melanoma 34.8%

O=Nc1c2cccnc2n2nnc3ccc(Cl)cc3c12
inactive: MALME-3M melanoma 23.7% | MDA-MB-231 breast 13.9% | SF-268 CNS 48.7% | SF-295 CNS 90.3% | SF-539 CNS 91.4% | UACC-257 melanoma 28.6% | M14 melanoma 81.5%
active: DU-145 prostate -10.6%

Cc1ccc(-c2c3c(N)c4c(nc3nc3c2c(C)nn3-c2ccccc2)CCC4)cc1
inactive: DU-145 prostate 106% | MALME-3M melanoma 91.5% | MDA-MB-231 breast 37.4% | SF-268 CNS 108% | SF-295 CNS 98.5% | SF-539 CNS 72.7% | M14 melanoma 88%

O=C1/C(=C\c2coc3ccccc3c2=O)c2ccccc2N1c1c(Cl)cccc1Cl
inactive: DU-145 prostate 24.6% | MALME-3M melanoma 83.8% | MDA-MB-231 breast 60.5% | RXF 393 renal 44.1% | SF-268 CNS 32% | SF-539 CNS 49.4% | UACC-257 melanoma 61.2% | M14 melanoma 43.4%
active: SF-295 CNS -12%

COc1ccc(-c2ccc(O)c(C(=O)/C=C/c3cc(OC)c(OC)c(OC)c3)c2)cc1
inactive: DU-145 prostate 83.7% | K-562 leukemia 56.5% | MDA-MB-231 breast 85.6% | RXF 393 renal 94.5% | SF-268 CNS 79.6% | SF-295 CNS 92.4% | SF-539 CNS 96.8% | UACC-257 melanoma 86.6% | M14 melanoma 93.6%

Cn1c(N2N=C(c3ccc(Cl)cc3)CC2c2ccccc2)nc(-c2ccccc2)c(C#N)c1=O (configuration not stated)
inactive: DU-145 prostate 89.4% | MALME-3M melanoma 97.6% | MDA-MB-231 breast 58.6% | RXF 393 renal 96.4% | SF-268 CNS 57.9% | SF-295 CNS 85.4% | SF-539 CNS 103% | M14 melanoma 90%

O=C(N/N=C/c1cccc([N+](=O)[O-])c1)c1ccc(Br)o1
inactive: DU-145 prostate 103% | MALME-3M melanoma 115% | MDA-MB-231 breast 115% | RXF 393 renal 104% | SF-268 CNS 104% | SF-295 CNS 111% | SF-539 CNS 98.4% | M14 melanoma 99.8%

O=C(Oc1cccc2ccccc12)c1ccccc1C(=O)c1ccccc1
inactive: DU-145 prostate 99.3% | MDA-MB-231 breast 85.7% | RXF 393 renal 98.3% | SF-268 CNS 79% | SF-295 CNS 98.5% | SF-539 CNS 103% | UACC-257 melanoma 90.4% | M14 melanoma 93.4%
active: K-562 leukemia 5.05%

COC(=O)CC1=C(c2ccc([N+](=O)[O-])cc2)CCC1=O
inactive: DU-145 prostate 101% | K-562 leukemia 98.7% | MDA-MB-231 breast 102% | RXF 393 renal 110% | SF-268 CNS 101% | SF-295 CNS 100% | SF-539 CNS 97% | UACC-257 melanoma 109% | M14 melanoma 109%

CCOC(=O)CCC(=O)O[C@H]1[C@H](O[C@@H]2[C@@H](C)[C@H](O[C@H]3C[C@@](C)(OC)[C@@H](O)[C@H](C)O3)[C@@H](C)C(=O)O[C@H](CC)[C@@](C)(O)[C@H](O)[C@@H](C)C(=O)[C@H](C)C[C@@]2(C)O)O[C@H](C)C[C@@H]1N(C)C
inactive: DU-145 prostate 119% | MALME-3M melanoma 99.4% | MDA-MB-231 breast 106% | RXF 393 renal 110% | SF-268 CNS 115% | SF-295 CNS 104% | SF-539 CNS 101% | UACC-257 melanoma 113% | M14 melanoma 97.2%

CCC(=O)Nc1cc2c(cc1Cl)-c1ccccc1C2
inactive: DU-145 prostate 109% | K-562 leukemia 104% | MDA-MB-231 breast 74.5% | RXF 393 renal 102% | SF-268 CNS 84.3% | SF-295 CNS 121% | SF-539 CNS 94.3% | UACC-257 melanoma 96.6% | M14 melanoma 102%

O=[N+]([O-])c1cc([N+](=O)[O-])c(N2CCCC2)cc1NN=C(c1ccc(O)cc1)c1ccc(O)cc1
active: RXF 393 renal -22.2% | M14 melanoma 7.88%
inactive: DU-145 prostate 95.8% | MALME-3M melanoma 140% | MDA-MB-231 breast 93.6% | SF-268 CNS 77.3% | SF-295 CNS 79.6% | SF-539 CNS 61.9%

O=C1N=C(N2CCOCC2)S/C1=C\c1cn(-c2ccccc2)nc1-c1ccccc1
inactive: DU-145 prostate 69.9% | K-562 leukemia 92.9% | MDA-MB-231 breast 52.7% | RXF 393 renal 51.8% | SF-268 CNS 74.8% | SF-295 CNS 48.4% | SF-539 CNS 28.4% | UACC-257 melanoma 81.9% | M14 melanoma 83.5%

CCN(CC)c1ccc(/C=C/C(=O)c2cccc(NS(C)(=O)=O)c2)cc1
inactive: DU-145 prostate 49.6% | MALME-3M melanoma 76.2% | MDA-MB-231 breast 43% | SF-268 CNS 61.5% | SF-295 CNS 47.5% | SF-539 CNS 40.6% | M14 melanoma 32.1%

Nc1ccc2c(c1)C(=O)c1cc(Cl)c(Cl)cc1-2
inactive: DU-145 prostate 100% | K-562 leukemia 87.5% | MDA-MB-231 breast 79.1% | RXF 393 renal 104% | SF-268 CNS 93.4% | SF-295 CNS 105% | SF-539 CNS 87.4% | UACC-257 melanoma 107% | M14 melanoma 104%

CCCCCCCCN(CCO)CCCCCCCC
inactive: DU-145 prostate 112% | K-562 leukemia 104% | MDA-MB-231 breast 117% | RXF 393 renal 93.2% | SF-268 CNS 107% | SF-539 CNS 94.4% | UACC-257 melanoma 94.3% | M14 melanoma 101%

c1ccc(CN=C(NCc2ccccc2)NCc2ccccc2)cc1
active: UACC-257 melanoma -13.2%
inactive: DU-145 prostate 66.4% | K-562 leukemia 35.7% | MDA-MB-231 breast 70.8% | RXF 393 renal 91.7% | SF-268 CNS 63.8% | SF-295 CNS 30% | SF-539 CNS 93.6% | M14 melanoma 52.9%

COc1ccc(-c2c3c(N)nc(-c4ccncc4)nc3nc3c2c(C)nn3-c2ccccc2)cc1
inactive: DU-145 prostate 82% | MALME-3M melanoma 76% | MDA-MB-231 breast 67.6% | RXF 393 renal 69.4% | SF-268 CNS 54% | SF-295 CNS 58.7% | M14 melanoma 69.1%
active: SF-539 CNS -40%

COc1ccc(/C=C/C(=O)c2cccc(NS(C)(=O)=O)c2)cc1
inactive: DU-145 prostate 42.6% | MALME-3M melanoma 112% | MDA-MB-231 breast 80.5% | SF-268 CNS 82% | SF-295 CNS 92.1% | SF-539 CNS 94.7% | M14 melanoma 97.3%

O=C(Oc1ccccc1)C(Br)C(Br)c1ccccc1 (configuration not stated)
active: DU-145 prostate -38.7% | K-562 leukemia -44.2%
inactive: MDA-MB-231 breast 101% | RXF 393 renal 98.2% | SF-268 CNS 78.7% | SF-295 CNS 130% | SF-539 CNS 110% | UACC-257 melanoma 93.9% | M14 melanoma 102%

Nc1ccc2c(c1Br)Cc1ccccc1-2
inactive: DU-145 prostate 106% | K-562 leukemia 95.2% | MDA-MB-231 breast 74.7% | RXF 393 renal 111% | SF-268 CNS 86.7% | SF-295 CNS 92.1% | SF-539 CNS 79.4% | UACC-257 melanoma 114% | M14 melanoma 105%

CC(=O)O[C@H]1CC[C@@]2(C)C(=CC[C@@H]3[C@@H]2CC[C@]2(C)C(c4cccnc4)=CC[C@@H]32)C1
inactive: DU-145 prostate 94.9% | MALME-3M melanoma 72.6% | MDA-MB-231 breast 86.3% | SF-268 CNS 76.4% | SF-295 CNS 43.3% | SF-539 CNS 28.7% | M14 melanoma 72.7%

CCCCCCCCCCCCC1CCCC(C)C1 (configuration not stated)
inactive: DU-145 prostate 109% | MALME-3M melanoma 93.3% | MDA-MB-231 breast 105% | RXF 393 renal 109% | SF-268 CNS 110% | SF-295 CNS 90.1% | SF-539 CNS 118% | M14 melanoma 106%

O=[N+]([O-])c1ccc(N=Nc2c(Cl)cc(O)cc2Cl)cc1
active: K-562 leukemia 1.93% | MDA-MB-231 breast -35.6% | RXF 393 renal 7.36% | SF-268 CNS -5.79% | SF-295 CNS -55.6% | SF-539 CNS -2.1% | UACC-257 melanoma -21.5% | M14 melanoma -30%
inactive: DU-145 prostate 11.1%

Cc1cccc2nnc(-c3ccccc3)n12
inactive: DU-145 prostate 124% | K-562 leukemia 100% | MDA-MB-231 breast 94.5% | RXF 393 renal 117% | SF-268 CNS 111% | SF-295 CNS 109% | SF-539 CNS 108% | UACC-257 melanoma 105% | M14 melanoma 102%

C(=C1c2ccccc2-c2ccccc21)c1ccccn1
inactive: DU-145 prostate 106% | K-562 leukemia 19.6% | MDA-MB-231 breast 62.2% | RXF 393 renal 80.6% | SF-268 CNS 82.7% | SF-295 CNS 71.3% | SF-539 CNS 72.2% | UACC-257 melanoma 91.1% | M14 melanoma 33.4%

O=C(O)CNC(=O)C1(N2C(=O)c3ccccc3C2=O)CCCC1
inactive: DU-145 prostate 124% | K-562 leukemia 96.2% | MDA-MB-231 breast 101% | RXF 393 renal 95.7% | SF-268 CNS 116% | SF-295 CNS 102% | SF-539 CNS 118% | UACC-257 melanoma 109% | M14 melanoma 105%
